Source: PubChem BioAssay (NCATS)
Inconclusive results are not listed. Entries that show only a call come without a potency. Activity calls are given as the source filed them. The call rests on the fitted dose curve; in most records, active means well fitted inhibition curve with a large enough effect; inconclusive means small, poorly fitted or top-dose-only effect; inactive means flat fitted curve, though single readings scatter. *1 amine or outer side, *2 acyl side, *3 side chain or, on linkers, in order; H or OH if unused. Where a SMILES comes first, the peptide text is derived from it. Bridges are numbered along the chain shown (N, C = ends). Side-chain parts run from the residue outwards. [ ]: non-standard residue; d: D form. The star is where a group is joined. Ethylenediamine = C(CN[*:2])N[*:1]; Hyp = O=C(O)[C@@H]1C[C@@H](O)CN1; Phg = N[C@H](C(=O)O)c1ccccc1; CO = O=C([*:1])[*:2]; Bn = c1ccc(C*)cc1

These molecules were tested against Glutathione peroxidase 1 (Homo sapiens) (UniProt P07203) (assay: Primary qHTS Assay for Inhibitors of Recombinant Selenoprotein Glutathione Peroxidase 1 (GPX1) (AID 1845191; further: nearly all actives have a fitted effect of over 65% in size)). Conditions: recombinant GPX1, GR-coupled NADPH fluorescence, 15 min; series mostly up to 48.8 µM.
Chain of Glutathione peroxidase 1 (Homo sapiens) (P07203 whole entry, looked up): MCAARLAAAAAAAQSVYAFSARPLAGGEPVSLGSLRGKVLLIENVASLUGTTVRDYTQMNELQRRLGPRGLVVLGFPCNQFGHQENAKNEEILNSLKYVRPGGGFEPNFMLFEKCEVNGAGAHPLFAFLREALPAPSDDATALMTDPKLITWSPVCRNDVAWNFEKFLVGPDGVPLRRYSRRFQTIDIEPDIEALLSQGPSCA
In short: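 GR-coupled readout: NADPH consumption tracked by fluorescence, ex 340/em 450 nm, at t=0 and after 15 min at RT. Final mix 10 nM GPX1, 1 mM GSH, 0.5 mM CHP, 0.5 mM NADPH, 100 nM GR, 0.01% BSA, following 30 min enzyme–compound preincubation.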
Potency means the concentration at half of the fitted maximal effect.

Row | Structure (SMILES) | Potency
1 | NNCCc1ccc(NC(=O)CCCc2ccccc2)cc1 | inactive
2 | CC(C)=C(C#N)C(=O)N1CCCN(c2cc(NCCC(=O)O)nc(-c3ccccn3)n2)CC1 | inactive
3 | O=C(CCl)Nc1ccc(S(=O)(=O)c2ccc(NC(=O)CCl)cc2)cc1 | inactive
4 | Cc1cccc(N2C(=O)N(Cc3ccc(C(C)(C)C)cc3)c3ccccc3S2(=O)=O)c1 | inactive
5 | NCc1ccc(Oc2ccccc2)cc1 | inactive
6 | CC(C)(C)NCC(O)COc1ccccc1C#N (stereo not given) | inactive
7 | CCN1CCN(C2(C(=O)NCCc3ccccc3)Cc3ccccc3C2)CC1 | inactive
8 | C[C@@H]1NC(=O)[C@@H]2CCCN2C(=O)[C@H](CC(N)=O)NC(=O)[C@@H]2CSSC[C@H](N)C(=O)N[C@H]3CSSC[C@H](NC1=O)C(=O)N[C@@H]([C@@H](C)O)C(=O)NCC(=O)N[C@H](C(=O)N[C@@H](Cc1ccc(O)cc1)C(=O)O)CSSC[C@H](NC(=O)[C@H](Cc1ccc(O)cc1)NC(=O)[C@H](CCC(=O)O)NC3=O)C(=O)N2 (H-CCEYCCNPACTGCY-OH; disulfide 1-6, 2-10, 5-13) | inactive
9 | NC(=O)C1CCCN1C(=O)C(Cc1cnc[nH]1)NC(=O)C1CCC(=O)N1 (stereo not given) | inactive
10 | CCC(=O)O[C@@H]1[C@@H](C)O[C@@H](O[C@H]2[C@H](N(C)C)[C@@H](O)[C@H](O[C@H]3[C@@H](CC=O)C[C@@H](C)[C@@H](OC(C)=O)/C=C/C=C/C[C@@H](C)OC(=O)C[C@@H](OC(=O)CC)[C@@H]3OC)O[C@@H]2C)C[C@]1(C)OC(C)=O | inactive
11 | OCc1cc(C(O)CNCCCCCCOCCOCc2c(Cl)cccc2Cl)ccc1O (stereo not given) | inactive
12 | NC(=O)C1(N2CCCCC2)CCN(CCCN2c3ccccc3CCc3ccccc32)CC1 | inactive
13 | CC1(C)S[C@@H]2[C@H](NC(=O)[C@H](NC(=O)N3CCNC3=O)c3ccccc3)C(=O)N2C1C(=O)O (stereo not given in full) | inactive
14 | NCCCC[C@@H]1NC(=O)[C@@H](Cc2c[nH]c3ccccc23)NC(=O)[C@H](c2ccccc2)NC(=O)[C@@H]2C[C@@H](OC(=O)NCCN)CN2C(=O)[C@H](Cc2ccccc2)NC(=O)[C@H](Cc2ccc(OCc3ccccc3)cc2)NC1=O (cyclo([Hyp]([CO-Ethylenediamine])[Phg][dW]KY(Bn)F)) | inactive
15 | CCn1cc(-c2cccc(C(F)(F)F)c2)c2sc(C(N)=NC3CCS(=O)(=O)CC3)cc2c1=O | 20.2 µM (active)
16 | CCCN1C[C@H](C)[C@@H](O)[C@](C)(O)[C@@H](CC)OC(=O)[C@H](C)[C@@H](O[C@H]2C[C@@](C)(OC)[C@@H](O)[C@H](C)O2)C(C)[C@@H](O[C@@H]2O[C@H](C)C[C@H](N(C)C)[C@H]2O)[C@](C)(O)C[C@H]1C (stereo not given in full) | inactive
17 | Oc1c(C(c2ccccc2)N2CCOCC2)sc2nc(-c3ccco3)nn12 (stereo not given) | inactive
18 | O=C(O)c1ccnc2cc(C(OCCCN3CCCCC3)c3ccccc3Cl)[nH]c12 (stereo not given) | inactive
19 | CC(C)C[C@H](NC(=O)[C@H]1O[C@@H]1C(=O)O)C(=O)NCCCCN=C(N)N | inactive
20 | CCCCCCCCCCCCCCCC(=O)OC1C(SC)OC(C(NC(=O)C2CC(CCC)CN2C)C(C)Cl)C(O)C1O (stereo not given) | inactive

Row | Structure (SMILES) | Potency
21 | O[C@@H]1[C@@H](O)[C@@H](O)OC[C@@H]1O | inactive
22 | C=CS(=O)(=O)N1CCCN(c2cc(NCCC(=O)O)nc(-c3ccccn3)n2)CC1 | inactive
23 | CCCCC(CC)COC(=O)c1ccc(Nc2nc(Nc3ccc(C(=O)OCC(CC)CCCC)cc3)nc(Nc3ccc(C(=O)OCC(CC)CCCC)cc3)n2)cc1 (stereo not given) | inactive
24 | Cc1nc2c(C#N)c[nH]n2c(=O)c1C(C)C | inactive
25 | Cc1ccc(N2CCN(C(=O)CCc3c(C)nc4c(c3C)c(=O)n(C)c(=O)n4C)CC2)c(C)c1 | inactive
26 | C/C=C(\C)C(=O)O | inactive
27 | OC(CCN1CCCCC1)(c1ccccc1)C1CCCC1 (stereo not given) | inactive
28 | COc1ccc(OC)c(N2C(=O)C(Cl)=C(N3CCCCC3)C2=O)c1 | inactive
29 | Cc1cc(O)ccc1C(C)(C)C | inactive
30 | OC[C@H]1O[C@@H](c2ccc(F)c(Cc3cc4ccccc4s3)c2)[C@H](O)[C@@H](O)[C@@H]1O | inactive
31 | CN1CCc2cc(Nc3ncc(C4CC4)c(NCCCNC(=O)C4CCC4)n3)ccc2C1 | inactive
32 | CCc1c(C(=O)Nc2cc(S(=O)(=O)N(CC)CC)ccc2O)[nH]c(C)c1C(C)=O | inactive
33 | Cc1nc2c(c(C)c1CCC(=O)N1CCN(c3ccccc3)CC1)c(=O)n(C)c(=O)n2C | inactive
34 | CCC1OC(=O)[C@H](C)C(=O)[C@H](C)[C@@H](OC2O[C@H](C)C[C@H](N(C)C)[C@H]2O)[C@](C)(OC)C[C@@H](C)C(=O)[C@@H](C)[C@@H]2N(CCCCn3cnc(-c4cccnc4)c3)C(=O)O[C@]12C (stereo not given in full) | inactive
35 | CCC(=O)O[C@]1(C(=O)COC(C)=O)CC[C@H]2[C@@H]3CCC4=CC(=O)CC[C@]4(C)[C@H]3[C@@H](O)C[C@@]21C | inactive
36 | CO[C@H]1C[C@H](O[C@@H]2[C@H](C)O[C@H](O[C@@H]3/C(C)=C/C[C@@H]4C[C@@H](C[C@]5(C=C[C@H](C)[C@@H](C6CCCCC6)O5)O4)OC(=O)[C@@H]4C=C(C)C(O)[C@H]5OC/C(=C\C=C\[C@@H]3C)[C@]54O)C[C@@H]2OC)O[C@@H](C)[C@@H]1O (stereo not given in full) | inactive
37 | C=C1/C(=C/C=C2\CCC[C@]3(C)[C@@H]([C@H](C)CCCC(O)(C(F)(F)F)C(F)(F)F)CC[C@@H]23)C[C@@H](O)C[C@@H]1O | inactive
38 | CC(c1ccc(-c2ccc(CC(=O)O)cn2)cc1)N1CCCCC1 (stereo not given) | inactive
39 | CC(C)(C)NC(=O)N[C@H](C(=O)N1C[C@H]2[C@@H]([C@H]1C(=O)NC(CC1CCC1)C(=O)C(N)=O)C2(C)C)C(C)(C)C (stereo not given in full) | inactive
40 | O=c1cc(N2CCOCC2)oc2c1ccc1ccccc12 | inactive
